Data taken from PubChem BioAssay (Tox21).
Results filed as inconclusive are left out. A number with no mark means an inactive call. Calls come from the whole dose curve. Positions of bridges follow the written chain, without caps; N, C: chain ends. Non-standard residues stand in square brackets, D forms with d. Residues, ends and D or L forms follow the SMILES beside them. hArg = N=C(N)NCCCC[C@H](N)C(=O)O; Mpa = O=C(O)CCS

Test: qHTS assay to identify small molecule antagonists of the sonic hedgehog signaling (Shh) pathway (AID 1259369); note: nearly all actives have a fitted effect of over 45% in size
Settings: NIH/3T3 Gli1-Luc reporter, Shh antagonist, luminescence 24 h; series mostly up to 92.4 µM; activity change, negative = inhibition: at the top concentration
Description: U.S. Tox21 Program National Center for Advancing Translational Sciences [NCATS] NIH Chemical Genomics Center [NCGC] U.S. Environmental Protection Agency [EPA] National Institutes of Environmental Health Sciences [NIEHS] National Toxicology Program [NTP] U.S. Food and Drug Administration [FDA] Tox21 Assay Overview: The sonic hedgehog (Shh) pathway is essential for normal embryonic development. Dysregulation of the Shh pathway can cause severe developmental defects in organs. Therefore chemicals that interfere with the pathway are potential developmental toxicants. A cell line designated 3T3Gli1-Luc (DMB/OARSA/CFSAN/FDA, Laurel, MD), a NIH/3T3 derived clone containing stably integrated Gli1-Luc reporter is used to detect chemical interference of the Shh pathway, by changes in the expression of the firefly Luc gene under the control of the Gli1 transcriptional response element. This cell line was used to screen Tox21 libraries for identifying and prioritizing the potential developmental toxicants that interfere Shh pathway. Conditioned medium-stimulated mode was used to screen for chemicals inhibiting Shh signaling.
Tox21 Assay Protocol Summary: 3T3 Gli1-Luc cells were dispensed at 2,000 per well in 5uL of culture medium into white solid bottom 1536-well plates (Greiner Bio-One, Monroe, NC) using a Multidrop Combi (Thermo Scientific, Waltham, MA) dispenser. The assay plates were incubated at 37 C and 5% CO2 for 4hr, and then 23nL of compounds dissolved in DMSO and positive control were transferred using a Pintool station (Wako, San Diego, CA). The compound transfer was followed by the addition of 1ul conditioned medium or assay buffer using two separate tips of Flying Reagent Dispenser (FRD, Aurora Discovery, San Diego, CA). The assay plates were incubated at 37C and 5% CO2 for 24hr. For luciferase read, 4uL of Amplite Luciferase reporter gene assay reagent (AAT Bioquest, Inc. Sunnyvale, CA) was added to each well of the assay plates using FRD and incubated at room temperature for 30min. The luminescence signal was measured using a ViewLux plate reader (Perkin Elmer, Shelton, CT).
% is set by controls: 0 for no effect and ±100 for the full control effect.

SMILES | activity change, negative = inhibition
O=C1OCCO1 | 3.83%
CCCCCCC1(C)CCC(=O)O1 (stereo not given) | 2.79%
[O]=[Mo](=[O])=[O] | -0.431% [at 19 µM]
N[C@@H](Cc1ccc(O)cc1)C(=O)O | 29.1% [at 8.39 µM]
CO/N=C(/C(=O)N[C@@H]1C(=O)N2C(C(=O)[O-])=C(C[n+]3ccn4ncccc43)CS[C@H]12)c1nsc(N)n1 | 7.68% [at 42.5 µM]
COC(=O)c1ccccc1C(=O)O | -5%
CCCCOC(=O)[C@H](C)O | 8.02%
COc1cc(/C=C/C(N)=O)cc(OC)c1OC | -7.94% [at 42.5 µM]
O=C1NC(c2ccccc2)(c2ccccc2)C(=O)N1COP(=O)(O)O | 25.2% [at 42.5 µM]
CC12CCC(C1)C(C)(C)C2O (stereo not given) | 9.52%
CC(O)COC(C)(C)C (stereo not given) | 2.18%
CCC(C)C(C)=O (stereo not given) | 0%
CCCc1ccc(O)cc1 | -2.59%
CC(=O)C(C)O (stereo not given) | 1.29%
CN(C)C(C)(C)CO | 7.37%
CO[Si](CCCn1c(=O)n(CCC[Si](OC)(OC)OC)c(=O)n(CCC[Si](OC)(OC)OC)c1=O)(OC)OC | 4.6% [at 42.5 µM]
C[C@H]1[C@@H](c2ccccc2)NC(=O)N1C | -3.46%
CC(C)Nc1ccccc1 | 27.2%
C=C(C)C1CC=C(C)C(=O)C1 (stereo not given) | 6.38%
O=C(O)CONC(=O)c1ccccc1 | 0%

SMILES | activity change, negative = inhibition
CCO[Si](CC)(OCC)OCC | 0%
COS(=O)(=O)O | 0%
CC1c2ccccc2CN1NC(=O)c1ccc(Cl)c(S(N)(=O)=O)c1 (stereo not given) | 35.8% [at 42.5 µM]
CCOC(=O)CC1(C)OCC(C)O1 (stereo not given) | 13.4%
O=Cc1ccccc1Cl | 0.608%
CN1C[C@@H]2C[C@H]1CN2c1cc2c(cc1F)c(=O)c(C(=O)O)cn2C1CC1 | -3.45% [at 19 µM]
CC(C)=CCC/C(C)=C/COC=O | 1.29%
C=CCCCC | 0.299%
NC(=O)[C@@H]1CSSCCC(=O)N[C@@H](CCCCN=C(N)N)C(=O)NCC(=O)N[C@@H](CC(=O)O)C(=O)N[C@@H](Cc2c[nH]c3ccccc23)C(=O)N2CCC[C@H]2C(=O)N1 ([Mpa][hArg]GDWPC-NH2; disulfide 1-7) | 26.6% [at 42.5 µM]
CCC(C)OC(C)CC (stereo not given) | -2.5%
CC1(C)O[C@H]2CC(=O)OC[C@]23[C@H]2CC[C@@]4(C)[C@H](c5ccoc5)OC(=O)[C@H]5O[C@]54[C@]2(C)C(=O)C[C@@H]13 | 23% [at 42.5 µM]
O=C[O][Al]([O]C=O)[O]C=O | -0.253%
O=[N+]([O-])c1c(Cl)cc(Cl)cc1Cl | 10.1%
O=C(NCN1CCOCC1)c1cnccn1 | 16.4% [at 42.5 µM]
CCn1cc(C(=O)O)c(=O)c2cnc(N3CCCC3)nc21 | 29.2% [at 8.39 µM]
O=C(Cl)c1ccccc1[N+](=O)[O-] | 11%
Cn1nnc2c(C(N)=O)ncn2c1=O | 20.4% [at 42.5 µM]
OCCN1CCOCC1 | 81.9%
O=C(O)[C@H](O)c1ccccc1 | 0.148% [at 42.5 µM]
N#CCC(=O)NN | 25.8% [at 42.5 µM]
